Each structure is given as a SMILES string. Values without a mark were called inactive. Calls of active or inactive are those of the source. Cut-off read from the data, not from the text of the source: active = inhibition above about 31%; inactive = the rest.

In the assay the target is N-formyl peptide receptor 2 (Homo sapiens) (UniProt P25090). The experiment in a line: human FPR2 ligand displacement single-point screen – cell-based, flow cytometry, single concentration (AID 765). The settings on record: FPRL1-expressing cells, fluorescent ligand binding inhibition, stronger effect = higher value; at 5.1 µM unless noted.
Sequence of N-formyl peptide receptor 2 (Homo sapiens) (P25090 whole entry, looked up): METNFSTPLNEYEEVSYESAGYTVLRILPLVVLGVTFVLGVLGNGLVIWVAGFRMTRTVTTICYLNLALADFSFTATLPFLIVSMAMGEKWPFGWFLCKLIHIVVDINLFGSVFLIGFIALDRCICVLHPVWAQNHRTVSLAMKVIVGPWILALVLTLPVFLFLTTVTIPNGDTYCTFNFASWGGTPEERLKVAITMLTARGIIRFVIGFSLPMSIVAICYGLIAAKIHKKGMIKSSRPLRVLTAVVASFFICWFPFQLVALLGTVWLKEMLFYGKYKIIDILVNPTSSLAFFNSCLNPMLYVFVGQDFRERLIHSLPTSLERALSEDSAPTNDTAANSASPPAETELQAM
On to `COc1ccc(-c2cn3cccnc3n2)cc1NC(=O)c1c(-c2ccccc2Cl)noc1C`, for which the inhibition was 13.3% [at 4.8 µM].

Regarding `Cc1ccc(-c2cc(C(F)F)nc(N3CCN(c4ccccc4)CC3)n2)cc1`, the inhibition is 21.3% [at 5.8 µM].

`CCOC(=O)N1CCN(c2nc(-c3ccc(C)cc3)cc(C(F)F)n2)CC1`: the inhibition is 1% [at 5.9 µM].

With `CCOC(=O)N1CCN(c2nc(-c3ccccc3Cl)c3cc(Br)ccc3n2)CC1`, the inhibition is -4.5% [at 4.7 µM].

For `CCN1CCN(c2nc(-c3ccc(Cl)cc3)cc(C(F)(F)F)n2)CC1`, the inhibition was -7.7% [at 6 µM].

Turning to `CCCCN1CCN(c2nc(-c3ccccc3)c3cc(C)ccc3n2)CC1`, the inhibition was 17.2% [at 5.6 µM].

As to `CC(=O)N1CCN(c2nc(-c3ccccc3)c3ccccc3n2)CC1`, the inhibition is -11.2% [at 6.7 µM].

Take `COc1ccc(-c2cc(C#N)nc(N3CCN(c4ccccc4)CC3)n2)cc1`: the inhibition is 5.3% [at 6 µM].

On to `COc1ccc(-c2cn3cccnc3n2)cc1NC(=O)C(C)Oc1ccccc1` (stereo unspecified), for which the inhibition was -8.6% [at 5.7 µM].

As to `Fc1ccc(-c2cc(C(F)(F)F)nc(N3CCN(c4cccc(Cl)c4)CC3)n2)cc1`, the inhibition is 19.5%.

For the molecule `CCOC(=O)N1CCN(c2nc(-c3ccc(OC)c(OC)c3)cc(C(F)(F)F)n2)CC1`, the inhibition was 36.1% (active).

For `COc1ccc(-c2cn3cccnc3n2)cc1NC(=O)c1ccc(Br)o1`, the inhibition was -10% [at 5.4 µM].

With `CC(N)C(=O)N1CCN(c2nc(-c3ccccc3)c3cc([N+](=O)[O-])ccc3n2)CC1` (stereo unspecified), the inhibition is 3.9% [at 5.5 µM].

Take `Cc1ccc2nc(N3CCN(c4ccccc4Cl)CC3)nc(-c3ccccc3)c2c1`: the inhibition was 33.4% [at 5.4 µM] (active).

With `COc1ccc(C2CC(=O)c3cnc(N4CCN(Cc5ccc6c(c5)OCO6)CC4)nc3C2)c(OC)c1` (stereo unspecified), the inhibition was -2.7% [at 4.4 µM].

In the case of `O=C(N1CCN(c2nc(-c3ccccc3)c3cc([N+](=O)[O-])ccc3n2)CC1)C(F)(F)F`, the inhibition was -4.2% [at 5.2 µM].

Take `Cc1ccc(-c2cc(C(F)F)nc(N3CCN(c4cccc(Cl)c4)CC3)n2)cc1`: the inhibition was -3.5% [at 5.4 µM].

Take `COc1ccc(-c2cc(C(F)(F)F)nc(N3CCN(c4ccccc4)CC3)n2)cc1OC`: the inhibition is -5% [at 5 µM].

For the molecule `O=C(c1ccccc1)N1CCN(c2nc(-c3ccccc3)c3cc([N+](=O)[O-])ccc3n2)CC1`, the inhibition was 18.8%.

For `CCCCOc1ccc(C(=O)Nc2cc(-c3cn4cccnc4n3)ccc2OC)cc1`, the inhibition is 1.7% [at 5.3 µM].

As to `COc1ccc(-c2cc(C(F)(F)F)nc(N3CCN(c4ccc(F)cc4)CC3)n2)cc1OC`, the inhibition is 5.4% [at 4.8 µM].

For the molecule `O=C(O)/C=C\C(=O)N1CCN(c2nc(-c3ccccc3)c3cc(Br)ccc3n2)CC1`, the inhibition is 15.8% [at 4.8 µM].

`COc1ccc(-c2cn3cccnc3n2)cc1NC(=O)Cc1ccccc1`: the inhibition is 31.2% [at 6.2 µM] (active).

In the case of `COc1ccc(-c2cn3cccnc3n2)cc1NC(=O)c1ccccc1Br`, the inhibition is 3.2% [at 5.3 µM].

As for `Clc1cccc(-c2nc(N3CCN(c4ccccn4)CC3)nc3c2COc2ccccc2-3)c1`, the inhibition is -0.8% [at 4.9 µM].

With `CC(C)(C)OC(=O)N1CCN(c2nc(-c3ccccc3)c3cc([N+](=O)[O-])ccc3n2)CC1`, the inhibition was 14.7%.

For the molecule `COc1ccc(C2CC(=O)c3cnc(N4CCN(Cc5ccc6c(c5)OCO6)CC4)nc3C2)cc1` (stereo unspecified), the inhibition is 8% [at 4.7 µM].

With `COc1ccccc1-c1cc(C(F)(F)F)nc(N2CCN(c3ccc(F)cc3)CC2)n1`, the inhibition is -8.8%.

As for `O=C(O)CCC(=O)N1CCN(c2nc(-c3ccccc3Cl)c3cc(Br)ccc3n2)CC1`, the inhibition was -2% [at 4.4 µM].

Take `COc1ccc(-c2nc(N3CCN(C)CC3)[nH]c(=O)c2C#N)cc1`: the inhibition is -9.7% [at 6.8 µM].

`COc1cccc(-c2cc(C(F)(F)F)nc(N3CCN(C(c4ccccc4)c4ccccc4)CC3)n2)c1`: the inhibition is -3.9% [at 4.4 µM].

In the case of `COc1ccc(-c2cn3cccnc3n2)cc1NC(=O)C1CCCCC1`, the inhibition was 1.2% [at 6.3 µM].

For `CCN1CCN(c2nc(-c3cccc(Cl)c3)c3c(n2)-c2ccccc2OC3)CC1`, the inhibition was -10.9% [at 5.5 µM].

With `COc1ccc(-c2cn3cccnc3n2)cc1NC(=O)C1CCCC1`, the inhibition was 34.6% [at 6.6 µM] (active).

Consider `COc1cccc(-c2cc(C(F)(F)F)nc(N3CCN(C)CC3)n2)c1`, for which the inhibition was -18% [at 6.3 µM].

As to `COc1ccccc1-c1cc(C(F)(F)F)nc(N2CCN(c3ccccc3OC)CC2)n1`, the inhibition is -2.8% [at 5 µM].

Values taken from PubChem BioAssay AID765 (NMMLSC, 2007).
